SMILES strings stand for the structures.

Settings in all cases: concentration: 1 μM, replicates: in singlicate; n = 1
Test [1] concerns TIE1.
Test [2] concerns T1, TIE2.
T1 construct: gene TEK

The subject of test [3] is TLK1.
In test [4] the test system is TLK2.
Test [5] relates to TNIK.
In test [6] the test system is TNK1.
The subject of test [7] is TNK2.
Test [8] relates to TNNI3K.
The test system of test [9] is T2, TRKA.
T2 construct: gene NTRK1

Test [10] has as its system TRKB.
In test [11] the test system is T3, TRKC.
T3 construct: gene NTRK3

In test [12] the test system is TRPM6.
The test system of test [13] is TSSK1B.
The test system of test [14] is TSSK3.
The subject of test [15] is TTK.
Test [16] relates to TXK.
Test [17] has as its system TYK2(JH1domain-catalytic).
Test [18] deals with TYK2(JH2domain-pseudokinase).
The subject of test [19] is TYRO3.
Test [20] relates to ULK1.
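Further: KINOMEscan kinase panel screen.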

As for `FC(F)(F)c1cc(Nc2nccc(-c3c(-c4ccc(Cl)cc4)nn4ncccc34)n2)ccc1Cl` [GW829351], the “%Inh” value in test [1] is given as 0%; in test [2], 0%; in test [3] it was 0%; in test [4] it was 0%; in test [5], 12%; in [6], 21%. Also, the “%Inh” value in [7], in test [8], in test [9], in test [10], in test [11] and in test [12] was 0% throughout. In addition, the “%Inh” value worked out at 0% in test [13]; 0% in test [14]; 0% in test [15]; 0% in test [16]; 6% in test [17]; 0% in test [18]. In addition, the “%Inh” value in [19] and in [20] was 0% each time.
`CS(=O)(=O)CCNCc1ccc(-c2ccc3ncnc(Nc4ccc(OCc5ccccc5)c(Cl)c4)c3c2)o1.Cl` [GW574783]: the “%Inh” value in test [1] was determined as 34%; in test [2], 2%; in test [3], 0%; in test [4] it was 0%; in test [5], 0%; in test [6], 0%. Besides, the “%Inh” value in test [7] is given as 9%; in test [8] it was 0%; in test [9], 17%; in [10], 0%; in test [11], 24%; in test [12], 7%. Also, the “%Inh” value in [13] was determined as 39%; in [14], 21%; in test [15], 18%; in [16], 10%; in test [17], 27%; in test [18], 22%. Further, the “%Inh” value in test [19] and in test [20] was 0% in each case.
Consider `CSc1ccc(NC2=C(c3ccccc3Cl)C(=O)NC2=O)cc1` [SB-342411], for which the “%Inh” value came to 40% in test [1]; 0% in test [2]; 35% in [3]; 6% in test [4]; 0% in [5]; 0% in test [6]. Besides, the “%Inh” value in [7] is recorded as 0%; in [8], 29%; in [9] it was 20%; in test [10] it was 0%; in test [11], 0%; in test [12] it was 0%. Moreover, the “%Inh” value is recorded as 21% in test [13]; 10% in test [14]; 0% in [15]; 3% in test [16]; 0% in [17]; 0% in [18]. Besides, the “%Inh” value in test [19] is 5%; in test [20] it was 10%.
Turning to `Cl.c1ccc(Cn2ccc3cc(Nc4ncnc5ccccc45)ccc32)cc1` [GW275568], the “%Inh” value in test [1] was 0%; in [2] it was 0%; in test [3], 19%; in [4] it was 0%; in [5], 0%; in test [6], 0%. For the same compound, the “%Inh” value in [7] is listed as 12%; in test [8], 18%; in test [9], 5%; in test [10], 0%; in [11], 0%; in [12] it was 32%. For the same compound, the “%Inh” value in test [13] is reported as 0%; in [14] it was 13%; in test [15] it was 9%; in [16], 14%; in [17], 0%; in test [18], 0%. Besides, the “%Inh” value in test [19] is listed as 0%; in [20], 1%.
With `Cl.Fc1ccccc1COc1ccc(Nc2ncnc3ccc(-c4nnc(C(F)(F)F)o4)cc23)cc1Cl` [GW424170], the “%Inh” value turned out to be 0% in [1]; 0% in [2]; 4% in [3]; 0% in test [4]; 0% in test [5]; 0% in test [6]. For the same compound, the “%Inh” value in test [7] is 0%; in [8], 0%; in test [9] it was 3%; in test [10], 6%; in [11], 5%; in test [12], 0%. Besides, the “%Inh” value in test [13] came to 0%; in test [14], 6%; in [15], 0%; in test [16], 18%; in [17], 11%; in test [18], 12%. The “%Inh” value in [19] and in test [20] was 0% throughout.
In the case of `COc1cc2c(Nc3cccc(NC(=O)c4ccccc4)c3)ncnc2cc1OCCCN1CCOCC1` [GSK223810], the “%Inh” value worked out at 24% in test [1]; 0% in test [2]; 0% in test [3]; 0% in [4]; 0% in [5]; 22% in test [6]. Further, the “%Inh” value was 13% in test [7]; 25% in test [8]; 45% in [9]; 0% in [10]; 0% in test [11]; 0% in test [12]. The “%Inh” value in test [13] was 5%; in [14], 17%; in test [15], 29%; in test [16], 0%; in test [17], 0%; in test [18], 0%. The “%Inh” value in [19] is on record as 0%; in test [20] it was 17%.
Take `Fc1cccc(COc2ccc(Nc3ncnc4sc(-c5ccc[nH]5)cc34)cc2Cl)c1` [GW707818]: the “%Inh” value is listed as 0% in [1]; 16% in test [2]; 25% in test [3]; 11% in test [4]; 0% in test [5]; 0% in test [6]. For the same compound, the “%Inh” value in test [7] is reported as 13%; in test [8] it was 13%; in [9] it was 22%; in test [10], 0%; in test [11], 14%; in test [12], 30%. Further, the “%Inh” value in test [13] worked out at 0%; in [14], 7%; in test [15], 0%; in test [16], 5%; in test [17] it was 17%; in test [18], 10%. The “%Inh” value in test [19] and in [20] was 0% throughout.
Take `N#Cc1ccc(Oc2ccc(Nc3ncnc4cc[nH]c34)cc2Cl)cc1`: the “%Inh” value in test [1] amounted to 0%; in test [2], 20%; in test [3], 22%; in test [4], 0%; in test [5], 9%; in test [6] it was 0%. The “%Inh” value in test [7] was 2%; in [8], 26%; in [9], 17%; in test [10], 0%; in test [11], 21%; in test [12], 0%. Further, the “%Inh” value in [13] is listed as 0%; in test [14] it was 0%; in test [15] it was 16%; in test [16], 2%; in [17] it was 12%; in test [18] it was 11%. Moreover, the “%Inh” value is given as 0% in [19] and 14% in test [20].
As to `Cl.O=S(=O)(c1cccc(F)c1)c1ccc(Nc2ncnc3cc(Br)sc23)cc1Cl` [GSK306886], the “%Inh” value in test [1] was determined as 0%; in test [2], 0%; in test [3] it was 19%; in test [4] it was 2%; in [5], 0%; in test [6], 0%. For the same compound, the “%Inh” value in test [7] came to 21%; in [8] it was 23%; in [9], 0%; in test [10], 0%; in test [11] it was 0%; in [12], 28%. Besides, the “%Inh” value was found to be 0% in [13]; 10% in test [14]; 17% in [15]; 15% in test [16]; 4% in test [17]; 0% in test [18]. Besides, the “%Inh” value in [19] and in [20] was 0% in each case.
With `Cc1cccc(-c2nc(Nc3ccc4[nH]nnc4c3)c3ccccc3n2)n1` [GW867587], the “%Inh” value in test [1] is reported as 0%; in [2] it was 0%; in test [3] it was 0%; in [4], 0%; in test [5], 0%; in test [6], 24%. Also, the “%Inh” value in [7], in test [8], in test [9], in test [10], in test [11] and in test [12] was 0% each time. Moreover, the “%Inh” value in [13] is recorded as 0%; in [14], 0%; in [15], 0%; in test [16], 0%; in test [17], 0%; in test [18], 42%. The “%Inh” value in [19] and in test [20] was 0% each time.
As to `Cl.Cl.c1ccc(-c2cc3ccncc3cc2OC2CCNCC2)cc1` [GSK1122999], the “%Inh” value is 1% in test [1]; 0% in [2]; 0% in test [3]; 7% in test [4]; 0% in test [5]; 6% in test [6]. The “%Inh” value in test [7] amounted to 27%; in test [8] it was 26%; in [9] it was 0%; in test [10], 0%; in test [11], 0%; in test [12] it was 15%. Further, the “%Inh” value was found to be 0% in test [13]; 47% in test [14]; 0% in [15]; 4% in [16]; 24% in [17]; 79% in test [18]. The “%Inh” value in test [19] is reported as 7%; in test [20], 12%.
For `O=C(Nc1ccccc1F)NC1CCN(c2ccnc(Nc3ccc(F)cc3)n2)C1` (stereo not drawn) [GSK1379722], the “%Inh” value in test [1], in [2], in [3], in test [4], in test [5] and in test [6] was 0% throughout. Moreover, the “%Inh” value is 27% in test [7]; 0% in test [8]; 0% in test [9]; 32% in test [10]; 22% in test [11]; 0% in test [12]. Besides, the “%Inh” value in [13] came to 12%; in test [14], 31%; in test [15] it was 7%; in test [16], 16%; in [17], 23%; in [18], 20%. For the same compound, the “%Inh” value in test [19] and in [20] was 0% in each case.
For the compound `Clc1cc(Nc2ncnc3cc[nH]c23)ccc1OCc1ccccn1`, the “%Inh” value turned out to be 10% in test [1]; 23% in [2]; 26% in [3]; 4% in test [4]; 22% in [5]; 0% in test [6]. Further, the “%Inh” value is reported as 5% in test [7]; 2% in test [8]; 2% in test [9]; 12% in test [10]; 0% in [11]; 0% in test [12]. Besides, the “%Inh” value in test [13] came out at 44%; in test [14], 0%; in test [15], 19%; in test [16], 11%; in test [17], 8%; in test [18], 28%. Further, the “%Inh” value in test [19] is listed as 0%; in test [20], 9%.
As to `C[C@@H]1CCN(C(=O)CO)C[C@@H]1N(C)c1ncnc2[nH]ccc12`, the “%Inh” value in test [1] turned out to be 3%; in test [2] it was 2%; in [3], 0%; in test [4], 0%; in test [5] it was 6%; in test [6], 62%. Moreover, the “%Inh” value in test [7] amounted to 0%; in test [8] it was 0%; in [9], 15%; in test [10] it was 10%; in test [11], 0%; in test [12], 0%. The “%Inh” value came to 0% in [13]; 0% in [14]; 0% in test [15]; 7% in [16]; 90.6% in [17]; 0% in test [18]. For the same compound, the “%Inh” value in [19] and in test [20] was 0% throughout.
Turning to `O=C(c1ccc(-c2cc(-c3c[nH]nc3-c3ccccn3)ccn2)cc1)N1CCCC1` [GW792479], the “%Inh” value in test [1] turned out to be 0%; in [2], 27%; in test [3] it was 0%; in [4] it was 0%; in [5] it was 48%; in [6], 21%. Further, the “%Inh” value in test [7], in test [8], in [9], in [10], in [11] and in [12] was 0% throughout. In addition, the “%Inh” value is on record as 0% in test [13]; 0% in [14]; 29% in test [15]; 23% in test [16]; 0% in test [17]; 15% in test [18]. For the same compound, the “%Inh” value in test [19] and in [20] was 0% each time.
